Screens as filed in PubChem BioAssay.
In the library only some 3.8% were active in any assay of this set; here they are far more common.
PrP UTR inh – inhibition of PrP 5' UTR reporter expression | AID 488862, 2010 | cell-based PrP 5' UTR mRNA reporter, plate reader | 340,000 tested, 0.35% active | inhibition, % (no concentration beside the values); in the data active = inhibition above about 52%; note: 0 = median of the neutral control wells
GDH-TPI counter – GDH-TPI coupling enzyme inhibitors, primary screen, artefact control for M. tuberculosis FBA inhibitor project, biochemical, absorbance, full deck. inhibition, % at 4.8 µM. GDH-TPI coupled enzyme counterscreen, NADH absorbance. 360,000 tested, 1.2% active; in the data active = inhibition above about 30%;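 note: 0% = DMSO wells and 100% = wells lacking the enzyme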
Y pestis TopoI – Yersinia pestis topoisomerase I inhibitors, primary screen, biochemical, cleavage product accumulation, plate reader, single point | Y. pestis Topo-I cleavage product accumulation | activity, % at 10 µM | 360,000 tested, 0.064% active; in the data active = activity above about 50%, passing the limit was not always enough
Mtb hypoxia inh – PubChem AID 1159583; M. tuberculosis hypoxia-regulated fluorescent reporter, fluorescence; fluorescence inhibition, % (concentration not given with the values); 300,000 tested, 0.1% active; in the data active = fluorescence inhibition mostly above about 23%, no sharp cut-off; inactive = mostly below about 17%
PrPC TRFRET – inhibitors of human cell surface prion protein PrPC, primary screen, cell-based, TR-FRET | Major prion protein (Homo sapiens), P04156 | TR-FRET read-out | inhibition, % at 13.8 µM | 370,000 tested, 0.43% active | AID 720596, 2013; in the data active = inhibition above about 24%; note: 0% = median of the test wells and 100% = reference compound wells
FBA Mtb inh – Mtb FBA enzyme inhibitors, primary screen, biochemical, fluorescence, strain H37Rv. purified M. tuberculosis FBA, fluorescence read-out. 360,000 tested, 2.3% active. AID 588726, 2011. inhibition, % at 1 µM; in the data active = inhibition above about 27%;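 note: 0% = vehicle and 100% = reference inhibitor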
Target sequence (P9WQA3 whole entry, looked up): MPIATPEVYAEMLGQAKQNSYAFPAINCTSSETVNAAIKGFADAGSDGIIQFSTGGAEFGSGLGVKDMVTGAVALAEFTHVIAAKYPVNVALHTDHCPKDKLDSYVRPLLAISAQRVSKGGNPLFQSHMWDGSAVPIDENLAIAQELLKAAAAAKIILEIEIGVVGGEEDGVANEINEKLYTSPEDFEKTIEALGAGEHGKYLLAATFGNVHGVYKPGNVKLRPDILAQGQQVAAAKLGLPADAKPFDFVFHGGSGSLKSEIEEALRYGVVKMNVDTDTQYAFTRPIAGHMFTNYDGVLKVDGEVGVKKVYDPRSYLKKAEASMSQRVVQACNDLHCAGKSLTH
* = called active by the depositor; / = no result given; + = active, no number.

SMILES	PrP UTR inh	GDH-TPI counter	Y pestis TopoI	Mtb hypoxia inh	PrPC TRFRET	FBA Mtb inh
CN(C(=O)c1ccno1)c1nnc(-c2ccccn2)s1	-9	22	38	/	-1	+
CCN1C(=O)C2C(c3ccc(-c4ccccc4)cc3)N3CCC[C@@]3(C(=O)OC)C2C1=O (stereo partly specified)	/	/	/	-5	/	/
CC1CCCN(C(=O)CSc2nnc(-c3cccs3)o2)C1 (stereo unspecified)	-61	-2	4	51*	-16	5
CCc1ccc(NC(=O)C(=O)c2cn(CC(=O)N3CCCCC3)c3ccccc23)cc1	-17	37*	6	-2	-4	-3
CCN(C(=O)c1cc2c(=O)n3ccccc3nc2n1CCCOC)C1CCCCC1	-6	17	17	1	-7	118*
O=C(NN=Cc1c(Cl)cccc1Cl)c1ccc(-n2cnnn2)cc1	/	/	/	7	/	/
CCOC(=O)CSc1nc(-c2ccncc2)ccc1C#N	-77	20	1	/	-20	14
Cc1ccc(OCC(=O)N/N=C\c2c(C)n(C)c3ccccc23)c([N+](=O)[O-])c1	-22	31*	20	/	/	2
CCCCC1CN=C(N)N1CCc1cccc(F)c1 (stereo unspecified)	/	/	/	2	/	/
CC(c1ccccc1)N1CCn2c(nc3cc(NS(C)(=O)=O)ccc32)C1 (stereo unspecified)	-14	-1	-14	4	2	6
O=C1CN(C(=O)COC(=O)c2c(F)cccc2Cl)c2ccccc2N1	-12	-8	2	30*	-2	-2
Cc1c(CCC(=O)NCCCN2CCCC2=O)c(=O)oc2c(C)c(O)ccc12	-26	15	-6	/	-2	+
CN(C)CCCN1C(=O)c2cccc3c(Br)ccc(c23)C1=O	-102	15	-6	67*	-41	2
CCCCCCNC(=O)Cc1ccc(Br)cc1	-12	0	11	12	12	-1
N#CC(C#N)=C(N)/C(C#N)=C/c1cc(O)c(O)c(O)c1	-13	23	-9	/	61*	17
CNc1nc(N)c([N+](=O)[O-])c(NCC2CCCO2)n1 (stereo unspecified)	-6	34*	-3	-4	-7	-3
Cc1ccc(S(=O)(=O)/N=C2/NC(=O)/C(=C\c3ccco3)S2)cc1	-23	22	-2	/	-3	0
Cc1ccccc1/C=N/Nc1nc2ccccc2[nH]1	-44	12	2	/	-1	189*
Cc1nc2c(C(=O)N3CCOCC3)cnn2c(C)c1Cc1cccc(Cl)c1	/	/	/	1	2	/
CC(=O)c1ccc(N2CCN(S(=O)(=O)c3c(C)[nH]c(C)c3C(=O)N3CCCCC3)CC2)cc1	7	34*	8	9	-6	1
CC1(C)OC2CC3C4CCC5=CC(=O)C=C[C@]5(C)[C@@]4(F)C(O)C[C@]3(C)[C@]2(C(=O)CO)O1 (stereo partly specified)	/	/	/	-1	/	/
O=[N+]([O-])c1ccc(SCCc2ccccn2)cc1	-103	13	4	4	-10	-2
Cc1cc(/C=C\c2ccc3cc(N(C)C)ccc3[n+]2C)c(C)n1-c1ccccc1	73*	23	7	/	/	-14
CCOc1ccccc1Oc1c(C)oc2c(CN3CCN(C)CC3)c(O)ccc2c1=O	-19	42*	-2	1	6	138*
CC(=O)c1ccc(N2CCN(C(=O)c3ccc4c(=O)n(-c5ccccc5)c(=O)[nH]c4c3)CC2)cc1	-7	35*	12	-6	-4	0
SMILES	PrP UTR inh	GDH-TPI counter	Y pestis TopoI	Mtb hypoxia inh	PrPC TRFRET	FBA Mtb inh
C(=NN1CCN(Cc2cccc3ccccc23)CC1)c1cccnc1	/	/	/	2	/	/
N#C/C(=C\c1cccc(O)c1)c1nc2ccccc2o1	-20	35*	2	11	-1	7
Cc1noc(/C=C/N(C)C)c1S(=O)(=O)N(C)CC(=O)NC1CCCCC1	-9	51*	17	/	1	5
COC(=O)C=Cc1ccc2c(c1)S(=O)(=O)N(Cc1ccc(OC)cc1)C2CC(=O)OC (stereo unspecified)	/	/	/	8	/	/
CCOC(=O)C1=C(C)NC2=C(C(=O)CCC2)C1c1cccs1 (stereo unspecified)	1	20	-10	/	-6	2
c1ccc(CC2CNCCN2CCCCC2CCCCC2)cc1 (stereo unspecified)	/	/	/	18	/	/
Cc1ccc(C=NNC(=O)CNC(=O)C23CC4CC(CC(C4)C2)C3)o1	/	/	/	6	/	/
O=C1CCN(CCc2ccccc2)CCN1C(COc1ccccc1)c1ccccc1 (stereo unspecified)	/	/	/	-7	/	/
N#Cc1c(N=CN2CCOCC2)sc2c1CCCCC2	/	/	/	5	/	/
S=C(Nc1cccc2ccccc12)N1CCN(c2ncccn2)CC1	-17	1	-10	-7	13	20
CCOC(=O)CSc1nc2ccccc2c(=O)n1CC1CCCC1	-3	10	58*	/	3	0
COc1cccc(C2CC=C(C(=O)O)C(c3ccccc3)N2S(=O)(=O)c2ccc(C)cc2)c1 (stereo unspecified)	/	/	/	10	/	/
Cc1ccc(C(=O)OCC(=O)N2CCC(c3ccccc3)=N2)c(C)c1	-1	3	-6	-8	-8	4
CC(C)CNC(=O)CON=Cc1ccccc1Cl	/	/	/	-9	/	/
CN1C(=O)C(O)(CC(=O)C=Cc2ccco2)c2cc(Br)ccc21 (stereo unspecified)	/	/	/	8	/	/
O=C1CC(C(=O)Nc2ccc(F)cc2)S/C(=N\N=C\c2ccco2)N1 (stereo unspecified)	-32	34*	1	/	-2	2
O=C(Nc1ccc(Nc2ccncc2)cc1)c1ccc(Nc2ccnc3ccc([N+](=O)[O-])cc23)cc1	/	39*	-30	15	20	0
CCOC(=O)CCc1c(C)c2ccc(O)cc2oc1=O	-16	1	5	-93	5	+
CC(=O)N1N=C(c2cccc(NS(C)(=O)=O)c2)CC1c1cccs1 (stereo unspecified)	-29	65*	-10	14	5	6
COc1ccc(-c2noc(-c3ccc4c(c3)OCO4)n2)cc1	-108	-2	-1	3	3	-3
O=C1C2C(c3ccc(F)cc3)N3C(=O)N(c4ccc(C(F)(F)F)cc4)C(=O)[C@@]3(Cc3ccccc3)C2C(=O)N1C1CCCCC1 (stereo partly specified)	/	/	/	-9	/	/
Cc1ccc(C(=O)N/C(=C/c2ccc(-c3cccc([N+](=O)[O-])c3)o2)C(=O)NC(C)C)cc1	-4	49*	18	-9	-5	-3
CN(C)/C=C1\N=C(c2cccnc2Oc2ccc(Cl)cc2)OC1=O	-48	32*	-1	14	2	1
O=C(NN=Cc1cccnc1)c1ccc(NC(=O)c2ccccc2Cl)cc1	/	/	/	4	/	/
CC(C)=CCN1CCN(Cc2cccc3nccnc23)CC1CCO (stereo unspecified)	-6	31*	-10	14	-9	-2
Cc1c(CCC(=O)NC2CC2)c(=O)oc2c(C)c(O)ccc12	-23	21	-3	/	/	+
